Reference: the supplement of paper PMC8728848
This excerpt belongs to a sample that is enriched for the strongest signals.

Columns and labels:
Assay in all cases: glycan array binding signal (z-score within array); higher = stronger binding
Details in all cases: glycan notation: IUPAC condensed, linker removed
[1] = target: GalNAc(a1-3)GalNAc(b1-3)Gal(a1-4)Gal(b1-4)Glc
Outline: (§1)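 Glycan array data came from 3228 arrays in the Consortium for Functional Glycomics database, and only arrays with an available protein sequence were kept. Glycan names were put into IUPAC-condensed notation, and columns mapping to the same glycan were averaged. The binding signal is a within-array Z-score, averaged across arrays of one protein sequence run at different concentrations or buffers and across linkers. A negative Z-score can be read as non-binding.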

GalNAc(b1-3)Gal = target: GalNAc(b1-3)Gal
Outline: as §1

GalNAc(b1-3)GlcNAc = target: GalNAc(b1-3)GlcNAc
Outline: as §1

GalNAc(b1-4)GlcNAc = target: GalNAc(b1-4)GlcNAc
Outline: as §1

[2] = target: GalNAc(b1-4)GlcNAc(b1-3)GalNAc(b1-4)GlcNAc
Outline: as §1

GalNAc(b1-4)GlcNAc6S = target: GalNAc(b1-4)GlcNAc6S
Outline: as §1

[3] = target: Glc(a1-6)Glc(a1-6)Glc(a1-6)Glc
Outline: as §1

Glc(b1-6)Glc = target: Glc(b1-6)Glc
Outline: as §1

GlcA(b1-3)Gal = target: GlcA(b1-3)Gal
Outline: as §1

GlcA(b1-3)GlcNAc = target: GlcA(b1-3)GlcNAc
Outline: as §1

[4] = target: GlcNAc(b1-3)Gal(b1-4)GlcNAc(b1-3)Gal(b1-4)GlcNAc(b1-3)Gal(b1-4)GlcNAc(b1-3)Gal(b1-4)GlcNAc(b1-2)[GlcNAc(b1-3)Gal(b1-4)GlcNAc(b1-3)Gal(b1-4)GlcNAc(b1-3)Gal(b1-4)GlcNAc(b1-3)Gal(b1-4)GlcNAc(b1-6)]Man(a1-6)[GlcNAc(b1-3)Gal(b1-4)GlcNAc(b1-3)Gal(b1-4)GlcNAc(b1-3)Gal(b1-4)GlcNAc(b1-3)Gal(b1-4)GlcNAc(b1-2)Man(a1-3)]Man(b1-4)GlcNAc(b1-4)[Fuc(a1-6)]GlcNAc
Outline: as §1

[5] = target: GlcNAc(b1-3)Gal(b1-4)GlcNAc(b1-6)[Gal(b1-3)]GalNAc
Outline: as §1

GlcNAc(b1-6)GalNAc = target: GlcNAc(b1-6)GalNAc
Outline: as §1

[6] = target: Man(a1-2)Man(a1-2)Man(a1-3)Man
Outline: as §1

[7] = target: Man(a1-3)[Man(a1-6)]Man(a1-6)[Man(a1-2)Man(a1-3)]Man(b1-4)GlcNAc(b1-4)GlcNAc
Outline: as §1

[8] = target: Neu5Ac(a2-3)Gal(b1-3)GlcNAc(b1-3)Gal(b1-4)GlcNAc
Outline: as §1

[9] = target: Neu5Ac(a2-3)Gal(b1-3)[Fuc(a1-4)]GlcNAc
Outline: as §1

[10] = target: Neu5Ac(a2-3)Gal(b1-4)GlcNAc(b1-2)Man
Outline: as §1

[11] = target: Neu5Ac(a2-3)Gal(b1-4)GlcNAc(b1-3)Gal
Outline: as §1

[12] = target: Neu5Ac(a2-3)Gal(b1-4)GlcNAc(b1-3)Gal(b1-4)GlcNAc(b1-2)Man(a1-3)[Neu5Ac(a2-3)Gal(b1-4)GlcNAc(b1-3)Gal(b1-4)GlcNAc(b1-2)Man(a1-6)]Man(b1-4)GlcNAc(b1-4)GlcNAc
Outline: as §1

[13] = target: Neu5Ac(a2-3)Gal(b1-4)[Fuc(a1-3)]GlcNAc(b1-3)Gal(b1-4)GlcNAc
Outline: as §1

[14] = target: Neu5Ac(a2-3)Gal(b1-4)[Fuc(a1-3)]GlcNAc(b1-6)[Gal(b1-3)]GalNAc
Outline: as §1

[15] = target: Neu5Ac(a2-6)Gal(b1-4)GlcNAc(b1-2)Man
Outline: as §1

[16] = target: Neu5Ac(a2-6)Gal(b1-4)GlcNAc(b1-2)Man(a1-6)[Gal(b1-4)GlcNAc(b1-2)Man(a1-3)]Man(b1-4)GlcNAc(b1-4)GlcNAc
Outline: as §1

[17] = target: Neu5Ac(a2-8)Neu5Ac(a2-8)Neu5Ac(a2-3)[Gal(b1-3)GalNAc(b1-4)]Gal(b1-4)Glc
Outline: as §1

Neu5Ac(b2-6)GalNAc = target: Neu5Ac(b2-6)GalNAc
Outline: as §1

B1: MGL2 (Mus musculus), Q8JZN1 (protein)
chain: MTMRYENFQNLEREEKNQEMRNGDKKGGMESPKFALIPSQSFLWRILSWTHLLLFSLGLSLLLLVVISVIGSQNSQLRRDLGTLRAILDNTTSKIKAEFQSLDSRADNFEKGISSLKVDVEDHRQELQAGRDLSQKVTSLESTLEKREQALKTDLSDLTDHVQQLETDLKALTCQLANLKNNGSEVACCPLHWTEHEGSCYWFSESEKSWPEADKYCRLENSHLVVVNSLEEQNFLQNRLANVLSWMGLTDQNGPWRWVDGTDFDKGFKNWRPLQPDNWHGHMLGGGEDCAHFSYDGRWNDDVCQRHYHWICETELGKASSAHSPQLIASVP
glycan array binding signal (z-score) [1]: -0.259 | glycan array binding signal (z-score) (GalNAc(b1-3)Gal): 4.95 | glycan array binding signal (z-score) (GalNAc(b1-3)GlcNAc): 8.82 | glycan array binding signal (z-score) (GalNAc(b1-4)GlcNAc): 5.73 | glycan array binding signal (z-score) [2]: 2.48 | glycan array binding signal (z-score) (GalNAc(b1-4)GlcNAc6S): 3.46 | glycan array binding signal (z-score) [3]: 0.014 | glycan array binding signal (z-score) (Glc(b1-6)Glc): -0.253 | glycan array binding signal (z-score) (GlcA(b1-3)Gal): -0.219 | glycan array binding signal (z-score) (GlcA(b1-3)GlcNAc): 0.307 | glycan array binding signal (z-score) [4]: -0.062 | glycan array binding signal (z-score) [5]: -0.047 | glycan array binding signal (z-score) (GlcNAc(b1-6)GalNAc): 6.85 | glycan array binding signal (z-score) [6]: -0.161 | glycan array binding signal (z-score) [7]: -0.006 | glycan array binding signal (z-score) [8]: -0.274 | glycan array binding signal (z-score) [9]: -0.173 | glycan array binding signal (z-score) [10]: -0.034 | glycan array binding signal (z-score) [11]: -0.3 | glycan array binding signal (z-score) [12]: 0.166 | glycan array binding signal (z-score) [13]: -0.189 | glycan array binding signal (z-score) [14]: -0.139 | glycan array binding signal (z-score) [15]: -0.19 | glycan array binding signal (z-score) [16]: -0.174 | glycan array binding signal (z-score) [17]: -0.194 | glycan array binding signal (z-score) (Neu5Ac(b2-6)GalNAc): -0.176
